# Reference: PubChem BioAssay (EPA / NIEHS)
# Results filed as inconclusive are left out. Active and inactive are the calls of the source. How the source made its calls, unless noted: active means hit-call score of the fitted dose curve at least 0.9, where 1 is the maximum; inactive means score below 0.9.
# Assays:
# [1] = read-out: NAD(P)H dehydrogenase [quinone] 1 (NQO1), NQO1 (gene 1728); experiment: LTEA_HepaRG_NQO1: Life Technologies and Expression Analysis (LTEA) Assay for NAD(P)H dehydrogenase [quinone] 1 (NQO1) using HepaRG (AID 2283526); settings: mRNA level, 48 h; actives raise or lower the signal
# How it was run: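 HepaRG, 48 h post-plating → serum-free induction medium → test chemical 48 h (duplicate, 100 uM top, half-log x8, 0.5% DMSO) → RNA isolation → qRT-PCR, ACTB/GAPDH/POLR2A normalization; bidirectional curve fit vs DMSO baseline.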
# [2] = read-out: Nuclear factor erythroid 2-related factor 2 (Homo sapiens) (UniProt Q16236); experiment: LTEA_HepaRG_NFE2L2: Life Technologies and Expression Analysis (LTEA) Assay for Nuclear factor erythroid 2-related factor 2 (NFE2L2) Transcription Factor using HepaRG (AID 2283527); settings: mRNA level, 48 h; actives raise or lower the signal;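 further: TaqMan qRT-PCR transcript level normalised to ACTB GAPDH and POLR2A housekeeping genes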
# How it was run: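 Transcript level of NFE2L2 is the read-out, measured by microfluidic TaqMan qRT-PCR and normalized to three housekeeping genes. Human HepaRG cultures received test chemical for 48 h at up to 100 uM in half-log steps. Gain or loss of signal is fitted relative to 0.5% DMSO.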
# [3] = read-out: succinate dehydrogenase complex iron sulfur subunit B (SDHB), SDHB (gene 6390); experiment: LTEA_HepaRG_SDHB: Life Technologies and Expression Analysis (LTEA) Assay for succinate dehydrogenase complex iron sulfur subunit B (SDHB) using HepaRG (AID 2283528); settings: mRNA level, 48 h; actives raise or lower the signal
# How it was run: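 Readout is SDHB transcript level by qRT-PCR, normalised to three housekeeping genes and fitted bidirectionally against 0.5% DMSO vehicle. Human HepaRG cells were treated for 48 h at up to 100 uM.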
# [4] = read-out: Signal transducer and activator of transcription 3 (Homo sapiens) (UniProt P40763); experiment: LTEA_HepaRG_STAT3: Life Technologies and Expression Analysis (LTEA) Assay for Signal transducer and activator of transcription (STAT3) using HepaRG (AID 2283529); settings: mRNA level, 48 h; actives raise or lower the signal
# How it was run: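 Read-out is STAT3 mRNA level by qRT-PCR, normalized to three housekeeping genes, in human HepaRG liver cells treated for 48 h. Concentrations ran from 100 uM downward in half-log steps; curves were fitted for gain or loss relative to 0.5% DMSO.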
# [5] = read-out: solute carrier (SLCO1B1), SLCO1B1 (gene 10599); experiment: LTEA_HepaRG_SLCO1B1: Life Technologies and Expression Analysis (LTEA) Assay for solute carrier (SLCO1B1) using HepaRG (AID 2283530); settings: mRNA level, 48 h; actives raise or lower the signal
# How it was run: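 Differentiated human HepaRG cells were exposed for 48 h in serum-free induction medium to eight half-log concentrations, top 100 uM, in 0.5% DMSO. SLCO1B1 mRNA was measured by qRT-PCR, normalized to ACTB, GAPDH and POLR2A, and fitted bidirectionally against DMSO.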
# [6] = read-out: sulfotransferase 2A1 (SULT2A1), SULT2A1 (gene 6822); experiment: LTEA_HepaRG_SULT2A1: Life Technologies and Expression Analysis (LTEA) Assay for sulfotransferase 2A1 (SULT2A1) using HepaRG (AID 2283531); settings: mRNA level, 48 h; actives raise or lower the signal
# How it was run: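 HepaRG human liver cells, 48 h exposure in serum-free induction medium to 8 half-log concentrations topping at 100 µM (0.5% DMSO), duplicate wells. SULT2A1 mRNA measured by TaqMan qRT-PCR, normalized to ACTB/GAPDH/POLR2A; bidirectional fit against DMSO.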
# [7] = read-out: Transforming Growth Factor (TGFA), TGFA (gene 7039); experiment: LTEA_HepaRG_TGFA: Life Technologies and Expression Analysis (LTEA) Assay for Transforming Growth Factor (TGFA) using HepaRG (AID 2283532); settings: mRNA level, 48 h; actives raise or lower the signal
# How it was run: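 HepaRG (human liver line), 48 h exposure, 8 conc. half-log down from 100 uM, 0.5% DMSO vehicle, duplicates; serum-free induction medium. TGFA mRNA by TaqMan qRT-PCR, ACTB/GAPDH/POLR2A normalization; gain/loss fit vs DMSO.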
# [8] = read-out: Transforming Growth Factor (TGFB1), TGFB1 (gene 7040); experiment: LTEA_HepaRG_TGFB1: Life Technologies and Expression Analysis (LTEA) Assay for Transforming Growth Factor (TGFB1) Transporter using HepaRG (AID 2283533); settings: mRNA level, 48 h; actives raise or lower the signal
# How it was run: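 Differentiated HepaRG cells exposed 48 hr in serum-free induction medium to eight half-log concentrations up to 100 uM (0.5% DMSO), duplicate; TGFB1 mRNA by TaqMan qRT-PCR normalised to ACTB, GAPDH, POLR2A; bidirectional fit against DMSO.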
# TIMP1, TIMP1 (gene 7076) = experiment: LTEA_HepaRG_TIMP1: Life Technologies and Expression Analysis (LTEA) Assay for TIMP1 using HepaRG (AID 2283534); settings: mRNA level, 48 h; actives raise or lower the signal;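 further: TaqMan qRT-PCR signal normalized to ACTB GAPDH and POLR2A housekeeping genes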
# How it was run: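 Differentiated HepaRG cells exposed 48 h in serum-free induction medium, duplicates, eight half-log concentrations from 100 uM in 0.5% DMSO. TIMP1 mRNA by qRT-PCR normalized to ACTB, GAPDH, POLR2A; bidirectional fitting against DMSO.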
# [9] = read-out: Tumor necrosis factor receptor 1 (TNFRSF1A), TNFRSF1A (gene 7132); experiment: LTEA_HepaRG_TNFRSF1A: Life Technologies and Expression Analysis (LTEA) Assay for Tumor necrosis factor receptor 1 (TNFRSF1A) using HepaRG (AID 2283535); settings: mRNA level, 48 h; actives raise or lower the signal
# How it was run: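 Differentiated HepaRG cells in serum-free induction medium, exposed 48 h in duplicate to 8 half-log concentrations up to 100 uM in 0.5% DMSO. TNFRSF1A mRNA by Fluidigm TaqMan qRT-PCR, normalized to ACTB, GAPDH, POLR2A; bidirectional fit.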
# [10] = read-out: Thyroid Hormone Responsive (THRSP), THRSP (gene 7069); experiment: LTEA_HepaRG_THRSP: Life Technologies and Expression Analysis (LTEA) Assay for Thyroid Hormone Responsive (THRSP) using HepaRG (AID 2283536); settings: mRNA level, 48 h; actives raise or lower the signal
# How it was run: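 mRNA induction or loss relative to 0.5% DMSO vehicle was fitted bidirectionally across an eight-point curve whose highest exposure was 100 uM. Human HepaRG liver cells received chemicals in duplicate over 48 h before RNA extraction.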
# [11] = read-out: Cellular tumor antigen p53 (Homo sapiens) (UniProt P04637); experiment: LTEA_HepaRG_TP53: Life Technologies and Expression Analysis (LTEA) Assay for Tumor Protein P53 (TP53) using HepaRG (AID 2283537); settings: mRNA level, 48 h; actives raise or lower the signal
# How it was run: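 Read-out is TP53 transcript level by microfluidic qRT-PCR, normalised to three housekeeping genes and fitted bidirectionally against DMSO. Human HepaRG cells received compounds for 48 h, highest concentration 100 uM.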
# [12] = read-out: UDP glucuronosyltransferase (UGT1A1), UGT1A1 (gene 54658); experiment: LTEA_HepaRG_UGT1A1: Life Technologies and Expression Analysis (LTEA) Assay for UDP glucuronosyltransferase (UGT1A1) using HepaRG (AID 2283538); settings: mRNA level, 48 h; actives raise or lower the signal
# How it was run: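 Readout is UGT1A1 transcript level by qRT-PCR, normalized to three housekeeping genes, after 48 h chemical treatment of HepaRG cells. Concentrations ran from 100 uM down in half-log steps with 0.5% DMSO, and gain or loss relative to DMSO was fitted.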
# [13] = read-out: UDP glucuronosyltransferase (UGT1A6), UGT1A6 (gene 54578); experiment: LTEA_HepaRG_UGT1A6: Life Technologies and Expression Analysis (LTEA) Assay for UDP glucuronosyltransferase (UGT1A6) using HepaRG (AID 2283539); settings: mRNA level, 48 h; actives raise or lower the signal
# How it was run: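 Differentiated HepaRG cells, ~100,000/well, were exposed for 48 h in serum-free induction medium with 0.5% DMSO to 8-point half-log series topping at 100 uM, in duplicate. mRNA measured by Fluidigm TaqMan qRT-PCR, normalized to ACTB, GAPDH and POLR2A.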
# [14] = read-out: X-box binding protein 1 (XBP1), XBP1 (gene 7494); experiment: LTEA_HepaRG_XBP1: Life Technologies and Expression Analysis (LTEA) Assay for X-box binding protein 1 (XBP1) using HepaRG (AID 2283540); settings: mRNA level, 48 h; actives raise or lower the signal
# How it was run: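 Differentiated human HepaRG cells in serum-free induction medium exposed 48 h in duplicate to eight half-log concentrations up to 100 uM in 0.5% DMSO. XBP1 mRNA measured by Fluidigm TaqMan qRT-PCR, normalized to ACTB, GAPDH, POLR2A; bidirectional fitting against DMSO.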
# [15] = LTEA_HepaRG_LDH_cytotoxicity: Cytotoxicity Assessment in the Life Technologies and Expression Analysis (LTEA) Assay (AID 2283563; active means hit-call score of the fitted dose curve at least 0.9, where 1 is the maximum;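 on AC50: LDH activity released into spent culture medium as a marker of cell death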)
# How it was run: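 Differentiated HepaRG cells in serum-free induction medium, exposed 48 h in duplicate to 8 half-log concentrations up to 100 uM in 0.5% DMSO. Cytotoxicity from LDH measured in spent medium, fit relative to DMSO.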
# [16] = TOX21_p53_BLA_p2_viability: Viability Assessment in the Tox21 HCT-116 p53 Agonism Beta-lactamase Assay, Phase 2 (AID 2283591; active means hit-call score of the fitted dose curve at least 0.9, where 1 is the maximum;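 further: compound exposure lasted 16 h at 37 °C; actives lower the ATP signal meaning cytotoxicity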)
# How it was run: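 Cytotoxicity readout: CellTiter-Glo ATP luminescence, 30 min at room temperature, after the beta-lactamase read. Cells were HCT116 exposed 16 h at 37C to compounds pin-transferred at 217-fold dilution from DMSO stocks.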
# [17] = TOX21_p53_BLA_p3_viability: Viability Assessment in the Tox21 HCT-116 p53 Agonism Beta-lactamase Assay, Phase 3 (AID 2283593; active means hit-call score of the fitted dose curve at least 0.9, where 1 is the maximum;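 further: cells exposed to compound for 16 h before reading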)
# How it was run: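 Cellular ATP was quantified by CellTiter-Glo luminescence, read after 30 min at room temperature. Beforehand, HCT116 cells (4000/well) received compound 5 h post-seeding, 217-fold diluted from DMSO, then incubated 16 h at 37C.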
# [18] = biological target: Cellular tumor antigen p53 (Homo sapiens) (UniProt P04637); experiment: TOX21_p53_BLA_p2_ratio: Tox21 HCT-116 p53 Agonism Beta-lactamase Assay, Ratio, Phase 2 (AID 2283592; active means hit-call score of the fitted dose curve at least 0.9, where 1 is the maximum)
# How it was run: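 HCT-116 cells with p53-responsive beta-lactamase reporter, 4000 cells/well, preincubated 5 h, then compound in DMSO (217-fold dilution) for 16 h at 37C. CCF4-AM substrate 2 h at room temperature; 460/530 nm emission ratio fitted upward versus DMSO.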
# [19] = ATG_XTT_Cytotoxicity: Cytotoxicity Assessment in the Attagene TRANS-FACTORIAL HepG2 Assay (AID 2283584; active means hit-call score of the fitted dose curve at least 0.9, where 1 is the maximum)
# How it was run: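 HepG2 cells transiently transfected with GAL4-UAS multiple reporter units, dosed 24 h; cytotoxicity read by XTT as loss of signal versus DMSO baseline.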
# Chain of Signal transducer and activator of transcription 3 (Homo sapiens) (P40763 whole entry, looked up): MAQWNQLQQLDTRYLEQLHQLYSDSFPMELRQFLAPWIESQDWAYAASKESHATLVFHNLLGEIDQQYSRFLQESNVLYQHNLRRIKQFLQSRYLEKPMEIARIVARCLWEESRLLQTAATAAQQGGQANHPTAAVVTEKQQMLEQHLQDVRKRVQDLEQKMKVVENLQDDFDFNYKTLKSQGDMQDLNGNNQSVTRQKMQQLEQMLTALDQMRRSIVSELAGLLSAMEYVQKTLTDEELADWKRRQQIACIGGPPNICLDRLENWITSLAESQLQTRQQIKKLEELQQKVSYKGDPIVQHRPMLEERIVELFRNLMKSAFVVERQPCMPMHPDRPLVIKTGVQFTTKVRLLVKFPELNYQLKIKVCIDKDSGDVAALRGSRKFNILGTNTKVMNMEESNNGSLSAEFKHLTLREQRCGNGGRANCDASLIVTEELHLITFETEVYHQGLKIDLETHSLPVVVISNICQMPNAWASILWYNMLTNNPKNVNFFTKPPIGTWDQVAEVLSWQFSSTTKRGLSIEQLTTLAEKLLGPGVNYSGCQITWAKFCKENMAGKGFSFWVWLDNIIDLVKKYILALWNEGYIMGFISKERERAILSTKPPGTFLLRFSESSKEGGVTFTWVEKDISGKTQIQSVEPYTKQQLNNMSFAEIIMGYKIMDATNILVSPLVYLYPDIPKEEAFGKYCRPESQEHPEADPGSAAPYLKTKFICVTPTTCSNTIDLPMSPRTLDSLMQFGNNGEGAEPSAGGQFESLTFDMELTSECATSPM
# Chain of Nuclear factor erythroid 2-related factor 2 (Homo sapiens) (Q16236 whole entry, looked up): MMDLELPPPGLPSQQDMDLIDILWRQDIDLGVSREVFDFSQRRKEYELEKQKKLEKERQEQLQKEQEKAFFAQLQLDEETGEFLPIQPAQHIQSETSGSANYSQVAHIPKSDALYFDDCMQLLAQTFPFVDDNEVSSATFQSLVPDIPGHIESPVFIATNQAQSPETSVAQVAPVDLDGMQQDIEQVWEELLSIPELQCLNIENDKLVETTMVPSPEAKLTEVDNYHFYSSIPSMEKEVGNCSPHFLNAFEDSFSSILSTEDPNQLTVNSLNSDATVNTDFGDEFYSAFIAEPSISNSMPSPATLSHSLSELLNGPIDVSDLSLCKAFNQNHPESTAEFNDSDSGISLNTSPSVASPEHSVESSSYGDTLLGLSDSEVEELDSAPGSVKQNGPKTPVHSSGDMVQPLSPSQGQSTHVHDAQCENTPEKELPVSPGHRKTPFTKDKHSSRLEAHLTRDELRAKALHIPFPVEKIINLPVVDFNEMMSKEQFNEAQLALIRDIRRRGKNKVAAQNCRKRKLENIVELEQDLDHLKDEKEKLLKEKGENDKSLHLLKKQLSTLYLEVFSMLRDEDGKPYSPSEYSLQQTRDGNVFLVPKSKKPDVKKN
# Chain of Cellular tumor antigen p53 (Homo sapiens) (P04637 whole entry, looked up): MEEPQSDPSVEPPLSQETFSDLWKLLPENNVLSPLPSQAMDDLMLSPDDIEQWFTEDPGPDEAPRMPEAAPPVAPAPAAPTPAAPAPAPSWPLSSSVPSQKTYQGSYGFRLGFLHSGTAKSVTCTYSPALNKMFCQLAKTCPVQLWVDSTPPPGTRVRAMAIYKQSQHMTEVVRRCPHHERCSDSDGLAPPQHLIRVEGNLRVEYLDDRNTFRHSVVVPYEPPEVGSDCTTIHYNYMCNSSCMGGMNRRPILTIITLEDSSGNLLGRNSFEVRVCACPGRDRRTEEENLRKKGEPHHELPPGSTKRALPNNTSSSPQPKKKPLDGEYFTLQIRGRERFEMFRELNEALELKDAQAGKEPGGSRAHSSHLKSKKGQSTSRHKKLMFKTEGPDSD
smiles,measurement,setting,value
[As]#[In],outcome,[1],inactive
same,outcome,[2],inactive
same,outcome,[3],inactive
same,outcome,[4],inactive
same,outcome,[5],inactive
same,outcome,[6],inactive
same,outcome,[7],inactive
same,outcome,[8],inactive
same,outcome,"TIMP1, TIMP1 (gene 7076)",inactive
same,outcome,[9],inactive
same,outcome,[10],inactive
same,outcome,[11],inactive
same,outcome,[12],inactive
same,outcome,[13],inactive
same,outcome,[14],inactive
same,outcome,[15],inactive
same,outcome,[16],inactive
same,outcome,[17],inactive
CCOC(=O)[C@]1(c2ccccc2)Oc2ccccc2[C@@H]1N,outcome,[1],inactive
same,outcome,[2],inactive
same,outcome,[3],inactive
same,outcome,[4],inactive
same,AC50,[5],90.6 µM (active)
same,AC50,[6],93.2 µM (active)
same,AC50,[7],70.9 µM (active)
same,outcome,[8],inactive
same,AC50,[9],90.8 µM (active)
same,AC50,[10],3.18 µM (active)
same,AC50,[12],83.1 µM (active)
same,AC50,[13],80 µM (active)
same,outcome,[14],inactive
same,AC50,[15],77.6 µM (active)
Cc1ccc(N=C=O)cc1N=C=O,AC50,[1],38.9 µM (active)
same,outcome,[2],inactive
same,outcome,[3],inactive
same,outcome,[4],inactive
same,outcome,[5],inactive
same,AC50,[6],31.4 µM (active)
same,outcome,[7],inactive
same,outcome,[8],inactive
same,outcome,"TIMP1, TIMP1 (gene 7076)",inactive
same,outcome,[9],inactive
same,AC50,[10],19.3 µM (active)
same,outcome,[11],inactive
same,outcome,[12],inactive
same,outcome,[13],inactive
same,outcome,[14],inactive
same,AC50,[15],33.1 µM (active)
same,outcome,[18],inactive
same,outcome,[17],inactive
CC(C)N(Cc1ccccc1)C(=O)C(C)(C)C,outcome,[1],inactive
same,outcome,[2],inactive
same,outcome,[3],inactive
same,outcome,[4],inactive
same,outcome,[5],inactive
same,outcome,[6],inactive
same,outcome,[7],inactive
same,outcome,[8],inactive
same,outcome,"TIMP1, TIMP1 (gene 7076)",inactive
same,outcome,[9],inactive
same,outcome,[10],inactive
same,outcome,[11],inactive
same,AC50,[12],6.96 µM (active)
same,outcome,[13],inactive
same,outcome,[15],inactive
same,outcome,[19],inactive
